Measurements published in PubChem BioAssay (Tox21).
Inconclusive results are not listed. Values without a mark were called inactive. The source made the active and inactive calls. Calls come from the whole dose curve; as a rule, active = well fitted cell-killing curve with a large enough effect in the repeat runs; inconclusive = weak or mixed curves, or effect the other way; inactive = flat fitted curve, though single readings scatter.

Experiment: cAMP Responsive Elements (CRE) small molecule agonists, cell-based qHTS assay: qHTS cell viability counter screen (AID 2060914); note: nearly all actives have a fitted effect of over 50% in size
Conditions: CRE-bla HEK293T viability, CellTiter-Glo luminescence, 5 h; series mostly up to 92.4 µM; activity change, negative = cytotoxicity: at the top concentration
How it was run: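 HEK 293T CRE-bla; DMEM + 10% dialyzed FBS, 25 mM HEPES; 18 h pre-incubation; compound 3 h, 37 °C/5% CO2; CellTiter-Glo added after reporter read; luminescence after 30 min RT.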
% is set by controls: 0 for no effect and ±100 for the full control effect.

Row | Compound | activity change, negative = cytotoxicity | Potency
1 | CC(O)c1ccccc1 (centres undefined) | 10.4% | 
2 | c1ccc(C(O[C@@H]2CCCN(CCc3ccc4c(c3)OCO4)C2)c2ccccc2)cc1 | -17% | 
3 | Nc1cccnc1N | -0.0798% | 
4 | O=C1OC2(c3ccccc31)c1ccc(O)c(Br)c1Oc1c2ccc(O)c1Br | 14.4% | 
5 | OC1CCCCC1 |  | inactive
6 | OCC1CC2CC1C1CCC(CO)C21 (centres undefined) | -1.11% | 
7 | CCCCCCCC(=O)OCC(COC(=O)CCCCCCC)OC(=O)CCCCCCC |  | inactive
8 | CC(C)OCC1CO1 (centres undefined) | 9.46% | 
9 | O=C1c2ccccc2-c2ccccc21 | 0.521% | 
10 | COc1c(C)c2c(c(O)c1C/C=C(\C)CCC(=O)OCCN1CCOCC1)C(=O)OC2 | -21.1% [at 42.5 µM] | 
11 | COC(=O)Nc1nc2ccc(S(=O)c3ccccc3)cc2[nH]1 (centres undefined) |  | inactive
12 | Oc1ccc(O)c2c(O)cccc12 | 14.3% | 
13 | O=[N+]([O-])c1cc(C(F)(F)F)ccc1Cl |  | inactive
14 | CCCC=O | 18.7% | 
15 | CC(C)CO | 7% | 
16 | CCN(CC)C(C)CN1c2ccccc2Sc2ccccc21 (centres undefined) | 0.214% [at 42.5 µM] | 
17 | CCCCCCCCCCCCCOS(=O)(=O)O | -22.9% | 
18 | O=C(O)c1[nH]n(-c2ccc(S(=O)(=O)O)cc2)c(=O)c1N=Nc1ccc(S(=O)(=O)O)cc1 |  | inactive
19 | CCOC(=O)CC(=O)c1ccccc1 | -4.37% | 
20 | C/C(=N\O)[C@@H](C)NCC(C)(C)CN[C@H](C)/C(C)=N/O | -1.23% [at 42.5 µM] | 
21 | CN1C(=O)c2ccccc2C1=O | 6.14% | 
22 | NCCCC(N)(C(=O)O)C(F)F (centres undefined) | 5.8% [at 42.5 µM] | 
23 | CN(C)CCOC1=Cc2ccccc2Sc2ccc(Cl)cc21 | 13.3% [at 42.5 µM] | 
24 | C/C=C/C(=O)Oc1c(CCCCCC(C)C)cc([N+](=O)[O-])cc1[N+](=O)[O-] | -34.5% | 
